Records with an inconclusive call do not appear. Active and inactive are the calls of the source. How the source made its calls, unless noted: active means hit-call score of the fitted dose curve at least 0.9, where 1 is the maximum; inactive means score below 0.9.
Assays:
[1] = CCTE_Deisenroth_5AR_NBTE_donor: CCTE's 5alpha-reductase NanoBRET Target Engagement Assay […], Deisenroth Lab (AID 2284319); settings: actives raise or lower the signal
In short: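 SRD5A2-NanoLuc, HEK293T, 20 h expression. Chemical 10 nM - 29.9 uM, 8 conc, duplicate; 3 h preincubation + 2 h testosterone tracer. Nano-Glo substrate plus extracellular NanoLuc inhibitor; donor lum 460 nm. DMSO baseline, bidirectional fit.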

[2] = CCTE_Deisenroth_5AR_NBTE_acceptor: CCTE's 5alpha-reductase NanoBRET Target Engagement Assay - Autofluorescence Screen, Deisenroth Lab (AID 2284321); settings: actives raise or lower the signal;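 further: compound fluorescence in the acceptor channel under 460 nm excitation flags autofluorescence artifacts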
In short: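 Acceptor fluorescence intensity was read as an artifact-detection endpoint. Test chemicals at an assumed nominal 100 uM were excited at 460 nm across three independent runs. Activity was fitted bidirectionally against DMSO.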

[3] = tested on: SRD5A2 (gene 6716); assay: CCTE_Deisenroth_5AR_NBTE_ratio: CCTE's 5alpha-reductase NanoBRET Target Engagement Assay - Ratio, Deisenroth Lab (AID 2284322); settings: actives raise or lower the signal
In short: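 Reverse-transfect HEK293T with pNLF1-C-SRD5A2, express 20 h. Pre-incubate cells with chemical 3 h (8-point series, 10 nM - 29.9 uM, duplicate). Add testosterone tracer, 2 h more. Add substrate/inhibitor, read donor and acceptor emission.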

[4] = CCTE_Mundy_HCI_iCellGluta_NOG_NeuriteLength: CCTE's Neurite Outgrowth Assay in iCellGluta cells for Neurite Length, Mundy Lab (AID 2284318; active means hit-call score of the fitted dose curve at least 0.9, where 1 is the maximum)
In short: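 Automated high-content imaging of betaIII-tubulin (Alexa Fluor-488) and Hoechst-stained cells gave neurite length, normalized to the DMSO baseline.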

[5] = CCTE_Mundy_HCI_iCellGluta_NOG_NeuronCount: CCTE's Neurite Outgrowth Assay in iCellGluta cells for Neuron Count, Mundy Lab (AID 2284340; active means hit-call score of the fitted dose curve at least 0.9, where 1 is the maximum;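 further: cells fixed about 48 h after compound addition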)
In short: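 Neuron count read by automated high-content imaging of Hoechst 33342 and betaIII-tubulin/Alexa Fluor-488 labelling in human iPSC glutamatergic neurons. Activity fitted relative to DMSO.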

[6] = tested on: IYD (gene 389434); assay: CCTE_GLTED_hIYD: CCTE's human Iodotyrosine Deiodinase (xIYD) Inhibition Assay, Great Lakes Toxicology and Ecology Division (GLTED) Lab (AID 2284317; active means hit-call score of the fitted dose curve at least 0.9, where 1 is the maximum;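 further: cell-free human IYD enzyme made in baculovirus insect cells; iodide freed from monoiodotyrosine measured by cerium arsenite color change at 420 nm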)
In short: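 Human IYD expressed in a baculovirus-insect cell system was incubated 3 h with monoiodotyrosine and test chemical. Released iodide, separated on Dowex columns, was quantified by the Sandell-Kolthoff reaction at 420 nm; plates were normalized to MNT and DMSO/NaOH controls.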

[7] = IUF_NPC2-5_cell_number_120hr: Cell Number Assessment at 120 hours in the Leibniz Research Institute for Environmental Medicine (IUF) Neural Progenitor Cell Migration and Differentiation Assay (NPC2-5) (AID 2284308);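 further: count of Hoechst-stained nuclei in migration zone around plated human neural progenitor spheres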
In short: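 hNPC spheres, one per well, PDL/laminin, N2 medium, 37C, 5% CO2. Dosing day 0 → half-medium change with fresh compound day 3 → fix 120 h. Readout: Hoechst+ nuclei count, migration area; 7 concentrations plus solvent control.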

[8] = IUF_NPC2-5_viability_120hr: Viability Assessment at 120 hours in the Leibniz Research Institute for Environmental Medicine (IUF) Neural Progenitor Cell Migration and Differentiation Assay (NPC2-5) (AID 2284312)
In short: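 Human fetal (GW 16-19) neural progenitor spheres of 0.3 mm were plated on poly-D-lysine/laminin in N2 differentiation medium and exposed from day 0 for 120 h, with half-medium refresh at day 3. Viability was read as alamar blue resazurin-to-resorufin fluorescence against DMSO.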

[9] = IUF_NPC1_cytotoxicity_72hr: Cytotoxicity Assessment at 72 hours in the Leibniz Research Institute for Environmental Medicine (IUF) Neural Progenitor Cell Proliferation Assay (NPC1) (AID 2284332; active means hit-call score of the fitted dose curve at least 0.9, where 1 is the maximum;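 further: rising LDH signal means more cytotoxicity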)
In short: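 Single human fetal cortex neural progenitor spheres (GW 16-19, 0.25-0.35 mm) in EGF/FGF proliferation medium were exposed to compound for 72 h at 37C without renewal. Medium LDH release was read as resorufin fluorescence and fitted as gain-of-signal.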

CN(C)c1ccc(C(=N)c2ccc(N(C)C)cc2)cc1
outcome [1]: inactive | outcome [2]: inactive | AC50 [3]: 22.6 µM (active)

N[C@H]1C(O)O[C@H](CO)[C@H](O)[C@@H]1O (some centres not stated)
outcome [4]: inactive | outcome [5]: inactive

CCCCCCCC[N+](C)(CCCCCCCC)CCCCCCCC
AC50 [6]: 27.2 µM (active) | AC50 [1]: 11.4 µM (active) | AC50 [2]: 8.7 µM (active) | AC50 [3]: 20.1 µM (active)

CCCCCCCC/C=C\CCCCCCCC(=O)O
AC50 [6]: 41 µM (active) | outcome [1]: inactive | outcome [2]: inactive | outcome [3]: inactive

CC/C=C\C/C=C\C/C=C\CCCCCCCC(=O)O
outcome [6]: inactive

CC(C)(C)c1ccc(-c2ccc(C(C)(C)C)cc2)cc1
outcome [6]: inactive

CCCCCCCC/C=C\CCCCCCCC(=O)OCCO
AC50 [6]: 128 µM (active)

Nc1ncn([C@@H]2O[C@H](CO)[C@@H](O)[C@H]2O)c(=O)n1
outcome [7]: inactive | outcome [8]: inactive | AC50 [4]: 7.87 µM (active) | outcome [9]: inactive | outcome [5]: inactive

CC1(C)S[C@@H]2[C@H](NC(=O)COc3ccccc3)C(=O)N2[C@H]1C(=O)O
outcome [7]: inactive | outcome [8]: inactive | outcome [4]: inactive | outcome [9]: inactive

O=S(=O)(O)c1ccccc1C=Cc1ccc(-c2ccc(C=Cc3ccccc3S(=O)(=O)O)cc2)cc1
AC50 [6]: 100 µM (active)

Cc1ccc(C(C)c2ccc(C)c(C)c2)cc1C
outcome [1]: inactive | outcome [2]: inactive | AC50 [3]: 50 µM (active)

Oc1ccc(Cl)cc1Cc1cc(Cl)ccc1O
AC50 [6]: 100 µM (active) | outcome [1]: inactive | outcome [2]: inactive | AC50 [3]: 29 µM (active)

C1CN(SSN2CCOCC2)CCO1
outcome [1]: inactive | outcome [2]: inactive | outcome [3]: inactive

O=C(Nc1cccc(C(F)(F)F)c1)c1cc(Br)cc(Br)c1O
AC50 [6]: 100 µM (active)

Source: PubChem BioAssay (EPA / NIEHS)
